# From PubChem BioAssay (NCI)
# Values joined by “and” are separate entries in the source; they are usually repeats but may differ in a detail not shown here. Equal values may be shown once. Compounds without any hit were thinned out: in the full panel of roughly 83,000, 20% have a hit.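 Treatment: one concentration, 48 hours, 96-well format. Scoring: percent growth, with anything below 10 considered active.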 Active and inactive are the calls of the source.
# Tested on: NCI-H23 lung
# Assay: NCI-60 one-dose screen, 48 h (100 = growth as untreated, 0 = no growth, -100 = all killed)
# Details: 10 µM unless noted
row,Structure (SMILES),growth
1,Cc1cc(O)c(C(C)C)cc1N,97.5% (inactive) and 92.7% (inactive)
2,O=C(O)CN(CCN(CC(=O)O)CC(=O)O)CCN(CC(=O)O)CC(=O)O,-19% (active) and 104% (inactive) and 110% (inactive)
3,O=S1(=O)CC(Br)C(Br)C1 (configuration not stated),61.3% (inactive) and 97.8% (inactive)
4,O=C(O)CSCc1nc2ccccc2[nH]1,95.7% (inactive)
5,CCc1c(CC(=O)O)c2cc(C)ccc2n1Cc1ccc(Cl)cc1,97.3% (inactive) and 90% (inactive)
6,COc1cc(/C=N/Nc2nc3c([nH]2)c(=O)n(C)c(=O)n3C)ccc1O,93.6% (inactive) and 111% (inactive)
7,O=C1C2=C(C(=O)c3ccccc31)C(O)(S(=O)(=O)O)C(O)(S(=O)(=O)O)C1N=CC=CC21 (configuration not stated),31.8% (inactive) and 20.8% (inactive)
8,O=[N+]([O-])c1ccccc1N(S(=O)(=O)c1ccccc1)S(=O)(=O)c1ccccc1,106% (inactive) and 95.9% (inactive)
9,CC1=C(/C=C/C(C)=C/C=C/C(C)=C/C(=O)O)C(C)(C)CCC1,86.6% (inactive) and 96.1% (inactive) and 98.3% (inactive)
10,Cn1cc(-c2cc3c(Nc4ccc(CC(=O)Nc5cc(C(C)(C)C)on5)cc4)ncnc3[nH]2)cn1,-34% (active) and -14% (active)
11,C[N+](C)(C)CN1C(=O)c2ccccc2C1=O,105% (inactive)
12,O=[N+]([O-])c1ccc2nc3c4ccccc4c4ccccc4c3nc2c1,81.8% (inactive)
